Test results published in PubChem BioAssay (NCATS).
Unmarked numbers belong to inactive results. Results filed as inconclusive are left out. Where a call stands in place of a potency, no number is given. Active and inactive are the calls of the source. Unless noted, calls follow the shape of the dose curve; as a rule, active = well fitted curve in the direction sought with a large enough effect; inconclusive = small, poorly fitted or top-dose-only effect, or another doubt; inactive = no such curve, though single readings can be large; an effect the other way counts as inactive or inconclusive.

What was measured:
[1] = biological target: Mitogen-activated protein kinase 10 (Mus musculus) (UniProt Q61831); assay: JNK3 AlphaScreen Assay (AID 530; active = well fitted curve in either direction with a large enough effect, not every such curve was filed as active;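 also: kinase came from lysate of stimulated human HepG2 cells; signal reports phosphorylation of biotinylated GST-cJun 1-79 at Ser73 with 10 µM ATP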)
In short: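 Kinase buffer: 20 mM Tris-HCl pH 7.6, 10 mM MgCl2, 1 mM DTT, 0.1 mM Na3VO4, 0.01% Tween-20; ATP 10 uM. Substrate biotin-GST-cJun(1-79), enzyme from activated HepG2 lysates. Detection by Ser73 phospho-antibody AlphaScreen.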

[2] = Cell Viability - N2a (AID 540); settings: N2a mouse neuroblastoma cell viability; at 92.2 µM (top of the series); also: nearly all actives have a fitted effect of over 45% in size
In short: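 N2a mouse neuroblastoma, 1500 cells/well, 5 hr settle; compound 40 hr, 37 °C; CellTiter-Glo 20 min RT; luminescence; Hill-fit AC50.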

[3] = Cell Viability - NIH 3T3 (AID 541); settings: NIH 3T3 cell viability, qHTS; activity change, negative = cytotoxicity: at 92.2 µM (top of the series);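 also: cells exposed to compound for 40 hours; nearly all actives have a fitted effect of over 25% in size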
In short: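 qHTS format; 40 hr compound exposure, 37 °C; CellTiter-Glo luminescence (cellular ATP) read-out after 20 min at RT. Decrease in ATP = cytotoxicity; AC50 from standard Hill fit.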

[4] = Cell Viability - HUV-EC-C (AID 542);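 also: cells exposed to compound for 40 hours; nearly all actives have a fitted effect of over 35% in size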; also: potency is read from the fitted curve at half-maximal effect
In short: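 Luminescent ATP read-out (CellTiter-Glo, 20 min room temperature) after 40 hr compound treatment of HUV-EC-C cells at 37 °C. Concentration-response data fitted with the standard Hill equation to give AC50; tamoxifen and doxorubicin served as positive controls.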

[5] = Cell Viability - H-4-II-E (AID 543);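 also: cells exposed to compound for 40 hours; nearly all actives have a fitted effect of over 35% in size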
In short: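 qHTS, rat hepatoma H-4-II-E, 1500 cells/well; 40 hr compound exposure, 37 °C; CellTiter-Glo ATP luminescence after 20 min RT; AC50 by standard Hill fit.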

[6] = Cell Viability - SH-SY5Y (AID 544);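 also: cells exposed to compound for 40 hours; nearly all actives have a fitted effect of over 55% in size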; also: potency is read from the fitted curve at half-maximal effect
In short: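 SH-SY5Y, 1500 cells/well, 5 hr pre-incubation 37 °C; cpd 40 hr 37 °C; CellTiter-Glo 20 min RT; luminescence (ATP) read. qHTS concentration-response, Hill fit → AC50. Tamoxifen, doxorubicin as positive controls.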

[7] = Cell Viability - Mesenchymal (AID 546);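 also: cells exposed to compound for 40 hours before reading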
In short: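 CellTiter-Glo luminescence (intracellular ATP, 20 min room temperature) after 40 hr compound exposure at 37 °C of 1000 glomerulus-derived human kidney mesenchymal cells/well; AC50 values obtained by fitting qHTS concentration-response data to the Hill equation.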

[8] = Cellular Toxicity (caspase-3) HepG2 (AID 654);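 also: cells exposed to compound for 16 hours before reading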
In short: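 Luminescent Caspase-Glo 3/7 readout after 16 hr compound exposure of human hepatocellular carcinoma HepG2 cells at 37 °C; qHTS concentration-response, normalized DMSO = 0%, 100 uM tamoxifen = 100%; AC50 by standard Hill equation.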

[9] = Cellular Toxicity (caspase-3) Jurkat (AID 655);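 also: cells exposed to compound for 16 h at 37 °C before reading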; also: potency is read from the fitted curve at half-maximal effect
In short: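 Caspase 3/7 activation is scored as increased luminescence in Jurkat cells cultured with compound for 16 hours in complete medium. AC50 values come from Hill fits of qHTS concentration-response data normalized to DMSO and 100 uM tamoxifen controls.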

[10] = Cellular Toxicity (caspase-3) BJ (AID 658); settings: Potency: caspase-3 activation
In short: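 Caspase-Glo 3/7 luminescence, read 1 hr after reagent at room temperature, in normal BJ fibroblasts exposed 16 hours at 37 °C. AC50 values from Hill-equation concentration-response, scaled between DMSO basal and 10 uM staurosporine as 100%.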

[11] = Cellular Toxicity (caspase-3) MRC-5 (AID 659)
In short: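 Luminescent Caspase-Glo 3/7 read-out (1 h, room temperature) after a 16 h, 37 °C compound exposure of MRC-5 lung fibroblasts at 1500 cells/well. Concentration-response AC50 from Hill equation; 0% DMSO, 100% 10 uM staurosporine.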

[12] = Cellular Toxicity (caspase-3) Mesangial (AID 660);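 also: combined caspase 3 and 7 activity read by Caspase-Glo luminescence; cells exposed to compound for 16 h before the caspase read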
In short: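 Luminescent Caspase-Glo 3/7 readout (aminoluciferin substrate cleavage, 20 min RT) after 16 h compound exposure at 37 °C of normal human mesangial cells. Signal increase normalized between DMSO basal and 100 uM tamoxifen; Hill-equation AC50.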

[13] = Cellular Toxicity (caspase-3) SK-N-SH (AID 661); settings: SK-N-SH caspase-3 activation, qHTS; caspase-3 activation: at 91.7 µM (top of the series), DMSO as zero, staurosporine as full
In short: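 Luminescent Caspase-Glo 3/7 read-out after 16 hr compound exposure of SK-N-SH neuroblastoma cells at 37 °C. Signal increase normalized to DMSO (basal) and 10 uM staurosporine (100%); AC50 from Hill equation fits of qHTS concentration-response data.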

[14] = Cellular Toxicity (caspase-3) H-4-II-E (AID 663);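 also: cells exposed to compound for 16 hr before readout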
In short: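 Caspase 3/7 activation measured by luminescent aminoluciferin substrate cleavage after 16 hr compound treatment of H-4-II-E cells in complete medium. Increase normalized between DMSO (basal) and 100 uM tamoxifen (100%); Hill-equation AC50 from concentration-response.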

[15] = Cellular Toxicity (caspase-3) Hek293 (AID 664); settings: HEK293 caspase-3 activation, DMSO = 0%, 100 µM tamoxifen = 100%; at 92.2 µM (top of the series);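 also: cells exposed to compound for 16 h at 37 °C before readout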
In short: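 Luminescent Caspase-Glo 3/7 readout (aminoluciferin release) in HEK293 cells after 16 h compound treatment, 37 °C. Normalization: DMSO = basal, 100 uM tamoxifen = 100% stimulation. Concentration-response fitted with standard Hill equation for AC50.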

[16] = Cellular Toxicity (caspase-3) N2a (AID 665);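 also: compound exposure lasted 16 h at 37 °C before readout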
In short: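 Luminescent Caspase-Glo 3/7 readout in N2a mouse neuroblastoma cells after 16 h compound exposure at 37 °C. Signal scaled to DMSO (basal) and 10 uM staurosporine (100%). Concentration-response fitted with Hill equation for AC50.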

[17] = Cellular Toxicity (caspase-3) NIH 3T3 (AID 666)
In short: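 NIH 3T3, 1000 cells/well, 5 hr settle then 16 hr compound at 37°C; Caspase-Glo 3/7, 20 min RT, luminescence. DMSO = basal, 100 uM tamoxifen = 100%. Hill-equation AC50, qHTS.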

| Compound | outcome [1] | activity change, negative = cytotoxicity [2] | activity change, negative = cytotoxicity [3] | Potency [4] | Potency [5] | Potency [6] | outcome [7] | outcome [8] | Potency [9] | Potency [10] | outcome [11] | outcome [12] | Potency [13] | outcome [14] | caspase-3 activation [15] | outcome [16] | outcome [17] |
| --- | --- | --- | --- | --- | --- | --- | --- | --- | --- | --- | --- | --- | --- | --- | --- | --- | --- |
| ClC(Cl)Cl | inactive | -12.8% | -17.2% | inactive | inactive | inactive | inactive | inactive | inactive | inactive | inactive | inactive | inactive | inactive | 0.0594% | inactive | inactive |
| C[C@H]1O[C@@H](O[C@H]2[C@@H](O)C[C@H](O[C@H]3[C@@H](O)C[C@H](O[C@H]4CC[C@@]5(C)[C@H](CC[C@@H]6[C@@H]5C[C@@H](O)[C@]5(C)[C@@H](C7=CC(=O)OC7)CC[C@]65O)C4)O[C@@H]3C)O[C@@H]2C)C[C@H](O)[C@@H]1O | inactive | – | -91% (active) | 20 nM (active) | inactive | 12.6 nM (active) | inactive | inactive | 12.6 nM (active) | inactive | inactive | inactive | inactive | inactive | -3.59% | inactive | inactive |
| CO | inactive | 8.2% | -1.78% | inactive | inactive | inactive | inactive | inactive | inactive | inactive | inactive | inactive | inactive | inactive | -0.124% | inactive | inactive |
| NCCN | inactive | 5.1% | -4.12% | inactive | inactive | inactive | inactive | inactive | inactive | inactive | inactive | inactive | inactive | inactive | 0.975% | inactive | inactive |
| COC(=O)c1ccccc1O | inactive | 0.567% | 6.05% | inactive | inactive | inactive | inactive | inactive | inactive | inactive | inactive | inactive | inactive | inactive | 0.0886% | inactive | inactive |
| Cc1ncc[nH]1 | inactive | -1.34% | -6.23% | inactive | inactive | inactive | inactive | inactive | inactive | inactive | inactive | inactive | inactive | inactive | -0.913% | inactive | inactive |
| OCc1ccccc1 | inactive | 4.71% | 7.44% | inactive | inactive | inactive | inactive | inactive | inactive | inactive | inactive | inactive | inactive | inactive | -0.432% | inactive | inactive |
| CC1=CC(=O)NS(=O)(=O)O1 | inactive | -19.6% | -8.99% | inactive | inactive | inactive | inactive | inactive | inactive | inactive | inactive | inactive | inactive | inactive | -2.78% | inactive | inactive |
| O.O.O.O.O.O.O.O=S(=O)([O-])[O-].[Co+2] | – | -16.8% | -26.9% | inactive | – | inactive | inactive | inactive | inactive | inactive | inactive | inactive | inactive | inactive | -1.13% | inactive | inactive |
